How the values were obtained:
Format in all cases: functional
[1] = target: Solute carrier family 2, facilitated glucose transporter member 1 (Homo sapiens) (UniProt P11166); experiment: ST_JUDE_LEISH: Cytotoxicity at 2uM final concentration against transgenic Leishmania Mexicana promastigotes LmGLUT1 that are glucose transport deficient and complemented with the human glucose transporter GLUT1. Activity is measured by DNA content using SYBR green in vitro
[2] = target: Hexose transporter 1 (Plasmodium falciparum) (UniProt O97467); experiment: ST_JUDE_LEISH: Cytotoxicity at 2uM final concentration against transgenic Leishmania Mexicana promastigotes LmPfHT that are glucose transport deficient and complemented with the Plasmodium falciparum hexose transporter. Activity is measured by DNA content using SYBR green in vitro
[3] = target: Glucose transporter (Leishmania mexicana) (UniProt O61059); experiment: ST_JUDE_LEISH: Cytotoxicity at 2uM final concentration against transgenic Leishmania Mexicana promastigotes LmGT2 that are glucose transport deficient and complemented with the L. Mexicana glucose transporter 2. Activity is measured by DNA content using SYBR green in vitro

Sequence of Solute carrier family 2, facilitated glucose transporter member 1 (Homo sapiens) (P11166 whole entry): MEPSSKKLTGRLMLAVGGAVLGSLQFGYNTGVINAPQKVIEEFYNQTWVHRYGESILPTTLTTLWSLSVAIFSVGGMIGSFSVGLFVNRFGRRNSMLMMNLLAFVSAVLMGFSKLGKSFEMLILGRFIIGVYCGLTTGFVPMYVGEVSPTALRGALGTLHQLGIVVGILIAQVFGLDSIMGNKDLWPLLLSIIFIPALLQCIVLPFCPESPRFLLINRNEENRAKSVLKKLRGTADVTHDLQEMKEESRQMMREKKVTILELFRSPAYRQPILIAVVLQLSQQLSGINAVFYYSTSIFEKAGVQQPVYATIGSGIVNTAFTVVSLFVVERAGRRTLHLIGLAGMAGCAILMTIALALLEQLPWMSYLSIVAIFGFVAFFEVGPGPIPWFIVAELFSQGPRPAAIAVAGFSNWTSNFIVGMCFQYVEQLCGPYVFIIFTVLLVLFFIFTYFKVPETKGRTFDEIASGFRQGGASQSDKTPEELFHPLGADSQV

| SMILES | inhibition [1] | inhibition [2] | inhibition [3] |
| --- | --- | --- | --- |
| CN1CC[C@@H](Oc2cc(Nc3nc(-c4ccc(C#N)cc4)cs3)ccc2Cl)C1 | 5.3% | 5.47% | 4.06% |
| NCCNS(=O)(=O)c1ccc(-c2ccnc3[nH]c(-c4ccncc4)cc23)cc1 | 0.72% | 1.19% | 0.62% |
| NC(=O)c1ccc(NCC(=O)Nc2cccc(-c3cccc(-c4nc5cc(C(F)(F)F)ccc5[nH]4)c3)c2)cc1 | 3.23% | 3.6% | 1.91% |
| C(=NN=c1cc(-c2ccccc2)[nH]c2ccccc12)c1cccnc1 | 15.1% | 11.7% | 6.62% |
| CS(=O)(=O)CCNCc1ccc(-c2cc3c(Nc4ccc(OCc5cccc(F)c5)c(Cl)c4)ncnc3s2)[nH]1 | 0.33% | 0.24% | 0.92% |
| CCNc1cc(C(=O)N[C@@H](Cc2ccccc2)[C@H](O)CNC23CCC(CC2)CC3)cc(N2CCCCS2(=O)=O)c1 | 0.73% | 0.04% | 0.09% |
| Cc1[nH]c(C)c(-c2ccc(CCc3ccc(F)cc3F)cc2)c(=O)c1Br | -0.51% | -1.51% | -2.17% |
| CCCN(CC1CC1)c1nc(C)nc2c(-c3ccccc3)cc(C)cc12 | 12.7% | 16.2% | 10.1% |
| CNC(=O)CNC(=O)COc1cccc2ccccc12 | 2.49% | 1.21% | 2.7% |
| COc1cccc2cc(C(=O)N[C@@H](CC(C)C)C(=O)Nc3cc(F)ccc3Br)oc12 | 1.51% | 0.34% | 0.22% |
| CC(C)(CNC(=O)C1CCN(CC2CCCCC2)CC1)c1nc(-c2ccc(Cl)c(O)c2)c(-c2ccncc2)[nH]1 | 1.84% | 0.23% | 2.71% |
| O=S(=O)(c1ccc(OCc2ccc(Cl)cc2)cc1)c1cc2c(cc1OCc1ccccc1)CCN(CC1CC1)CC2 | 0.01% | -1.17% | -3.24% |
| CN(C)CCn1c(N)c(-c2nc3ccccc3s2)c2nc(C#N)c(C#N)nc21 | 2.02% | 1.76% | 3.11% |
| COc1ccc2ncc(F)c(CCN3CC[C@@H](CNCc4cc(C)c5c(c4)OCCO5)C3)c2n1 | 7.09% | 8.46% | 5.39% |
| O=C(COc1ccccc1Cc1ccccc1)Nc1cc(Cl)ccc1-n1cncn1 | 4.5% | 4.62% | 3.15% |
| CCOc1cc(C(=O)Nc2cccnc2)ccc1-c1nc2cc(Cl)c(Cl)cc2[nH]1 | 1.75% | 0.16% | -0.85% |

| SMILES | inhibition [1] | inhibition [2] | inhibition [3] |
| --- | --- | --- | --- |
| CCCCCCOc1ccc(/C(N)=N\Cc2ccccc2)c2c1CCCC2 | 2.62% | 3.36% | 0.11% |
| COc1ccccc1CCN(C)CCN1CCC(NC(=O)c2ccc(-c3ccc(C(F)(F)F)cc3)cc2)CC1 | 1.81% | 1.97% | 1.05% |
| CCN(CC)CCN(Cc1ccc(-c2ccc(C(F)(F)F)cc2)nc1)C(=O)Cn1cc(Cc2cnn(C)c2)c(=O)n2nc(-c3ccccc3)cc12 | 2.39% | 3.48% | 0.44% |
| COc1ccc(-c2ccc(NC(=O)c3cccc(Cl)c3)cc2)cc1CNC(C)C | 4.75% | 5.52% | 1.96% |
| O=C(/C=C/c1ccc(Cl)c(Cl)c1)NCCCCCN1CCC(NC(=O)c2ccc([N+](=O)[O-])cc2)CC1 | 12.2% | 9.99% | 9.31% |
| O=C(Nc1cccc(C(F)(F)F)c1)c1ccc(S(=O)(=O)NCC2CCN(CC3CCCCC3)CC2)cc1 | 3.47% | 2% | 3.8% |
| COc1ccc2nccc([C@@H](O)CN3CCC(NCc4ccc5c(c4)NC(=O)CS5)CC3)c2n1 | 0.52% | 2.86% | -3.81% |
| Cc1nc2nc(N)nc(N)c2c(C)c1Cc1ccccc1I | 9.13% | 8.12% | 6.31% |
| FC(F)(F)c1cccc(C=NNc2nc3ccccc3[nH]2)c1 | 10.7% | 8.25% | 5.13% |
| CC(=O)c1nccc(C)c1N | 2.66% | 1.53% | 2.57% |
| CC(C)c1cc(C(=O)N[C@@H](Cc2ccccc2)[C@H](O)CNC2CCCCC2)cc(N2CCCC2=O)c1 | 2.19% | 1.07% | 2.18% |
| CCCCCCCn1c2c(c(=N)c3c1CCC3)CCCC2 | 92% | 90.8% | 80.1% |
| Cc1cc(N[C@@H](CC(C)C)C(=O)NCc2cccc(F)c2)nc(NCCc2ccc(F)cc2)n1 | 4.5% | 7.16% | 4.36% |
| O=C(/C=C/c1ccc(Cl)c(Cl)c1)NCCCCCCN1CCCN(C(=O)Nc2cc(Cl)cc(Cl)c2)CC1 | 0.67% | 0.41% | -2.48% |
| CCOc1ccc2c(=NN=Cc3ccccc3OC)cc(C)[nH]c2c1 | 7.35% | 7.09% | 6.71% |
| CC(=O)N(C)c1cccc(C(=O)Nc2ccc(-c3cccc(-c4nc5cc(C(F)(F)F)ccc5[nH]4)c3)cc2)c1 | 11.5% | 10.1% | 9.62% |

— ChEMBL document CHEMBL3433997, “St. Jude Leishmania screening dataset” (2016)
